Laboratory results published in PubChem BioAssay AID1706 (The Scripps Research Institute Molecular Screening Center, 2009).
In all, about 290,000 compounds went through this assay and about 400 (0.14%) were called active. The list comes from a sample in which actives are over-represented; it also holds similar structures and randomly drawn compounds. Values without a mark were called inactive. Cut-off read from the data, not from the text of the source: active = inhibition above about 12%; inactive = the rest.

Molecular target: Replicase polyprotein 1ab (Severe acute respiratory syndrome coronavirus) (UniProt P0C6X7)
Assay: SARS-CoV 3CLpro protease inhibitors, primary screen, biochemical, quenched FRET (AID 1706)
Details: recombinant SARS-CoV 3CLpro, quenched FRET peptide cleavage; at 6 µM; active compounds read high

Compound | inhibition
CC1(C)N=C(c2ccccn2)C(C)(C)N1O | -1.96%
CC12CCC(C(=O)N(NC(=O)c3ccccc3O)C1=O)C2(C)C (stereo not given) | 5.94%
CCOC(=O)CN(Cc1ccc(OC)c(OC)c1)S(=O)(=O)c1ccc(OC)cc1 | 4.93%
O=C(Nc1cccc(NC(=O)c2ccccc2[N+](=O)[O-])c1)c1ccccc1Cl | 0.79%
CC1CCN(Cc2nc3c(c(=O)n(C)c(=O)n3C)n2CCc2ccccc2)CC1 | 0.08%
Cc1cccc(N2C(=O)N3[C@H](c4ccc(F)cc4)[C@@H]4C(=O)N(C5CCCCC5)C(=O)[C@@H]4[C@]3(Cc3ccccc3)C2=O)c1 | 9.1%
Cc1cccc2c1N(CCOc1ccccc1)C(=O)C2=O | 17.8% (active)
O=C(c1c(F)cccc1Cl)N1CCN(S(=O)(=O)c2ccc3c(c2)OCCCO3)CC1 | -1.16%
Cc1oc2c(F)c(F)c(F)c(F)c2c1S(=O)(=O)Nc1cccc(C(F)(F)F)c1 | 17.6% (active)
Cc1ccc(-c2nn(-c3ccccc3)cc2C(=O)Nc2cccc(S(=O)(=O)N3CCOCC3)c2)cc1 | 1.75%
O=C(/C=C/c1ccc(F)cc1)Nc1cccc(S(=O)(=O)Nc2cccc(C(F)(F)F)c2)c1 | 5.74%
CCOc1ccc(OCCSc2nc3ccccc3n2CC(=O)O)cc1 | 1.7%
Cc1ccc2cccc(OCCCOc3ccccc3CO)c2n1 | -3.15%
CC(C)(C)C1CCC(C(=O)NCC(c2cccs2)N2CCOCC2)CC1 (stereo not given) | 4.8%
CCc1nonc1NC(=O)c1oc2ccc(Cl)cc2c1C | -1.85%
COc1cccc(C(=O)NC(=O)Nc2nc(C)cc(C(F)(F)F)n2)c1 | -0.93%
CC(=O)c1cc(-c2ccccc2)[nH]c1N1CCCC1 | 57.1% (active)
COc1cc(/C=C(\C#N)c2nc3ccccc3[nH]2)ccc1O | -3.33%
CC(=O)c1cccc(NC(=S)N2CCCC2)c1 | 0.53%
Cn1nc(-c2ccc(N3CCOCC3)c(NC(=O)c3ccccc3)c2)c2ccccc2c1=O | -4%
COc1cccc(CNC(=O)CN(C)S(=O)(=O)c2ccc3c(c2)c(=O)n(C)c(=O)n3C)c1 | 0.08%
CS(=O)(=O)N(Cc1ccccc1Cl)c1ccc(C(=O)NCc2cccnc2)cc1 | 1.33%
COC(=O)COc1cccc2c(=O)n(CC(=O)NCCc3ccc(OC)c(OC)c3)ccc12 | 4.26%
CCNS(=O)(=O)c1ccc(CCC(=O)N2CCN(c3cc(Cl)ccc3C)CC2)cc1 | 0.81%
CCCCNC(=O)N(O)C1N(/N=C/c2ccc(N(C)C)cc2)C(=S)SC1(C)C (stereo not given) | 77.3% (active)
O=C(COC(=O)c1cc(=O)[nH]c2ccccc12)Nc1nc(-c2cccc(Br)c2)cs1 | 2.23%
CC(C)(C)c1ccccc1NC(=O)CN1C(=O)NC2(CCCC2)C1=O | 0.18%
COc1ccc(C(CCN(Cc2ccc(OC)c(OC)c2)C(=O)CCl)c2ccccc2)cc1 (stereo not given) | 34.5% (active)

Compound | inhibition
O=C(CN1C(=O)C2C3C=CC(C3)C2C1=O)NCC1COc2ccccc2O1 (stereo not given) | 2.22%
CC(=O)N1CCCc2cc(S(=O)(=O)N3CCCC(C(=O)N4CCN(c5cccc(Cl)c5)CC4)C3)ccc21 (stereo not given) | -4.69%
CCOC(CNC(=O)C(=O)NCC(c1ccco1)N1CCN(c2ccc(OC)cc2)CC1)OCC (stereo not given) | -3.43%
CC(C)c1ccccc1OCC(O)CN(CC(O)COc1cccc2ccccc12)C(C)C (stereo not given) | 3.86%
COc1ccccc1NC(=O)N1CCCC1C(=O)NCc1cccs1 (stereo not given) | -2.73%
CC(C)CCN1CCN(Cc2cn[nH]c2C2CCCCC2)CC1CCO (stereo not given) | 1.66%
CC(=O)c1cc(C#N)c(N2CCCCC2)nc1C | 5.03%
Oc1ccc2ccc3cccc[n+]3c2c1 | 3.63%
CCN(CC(=O)NCC(=O)Nc1cccc(C)c1C)Cc1ccccc1 | -2.94%
Cc1ccc(OCC(=O)Nc2ccc(C(=O)O)cc2NC(=O)COc2ccc(C)c(C)c2)cc1C | 14.3% (active)
Cc1ccccc1-c1nc(CS(=O)(=O)CC(=O)NC(C)c2ccccc2)c(C)o1 (stereo not given) | -0.9%
Fc1ccccc1/C=N/Nc1cc(N2CCCCC2)ncn1 | 0.22%
Cc1ccc(NS(=O)(=O)c2ccc3c(c2)oc(=O)n3C)c(C)c1 | 8.19%
CCc1ccc(N(C(=O)c2csnn2)C(C(=O)NC2CCCCC2)c2ccncc2)cc1 (stereo not given) | 0.17%
CC(=O)c1cnc(Nc2nc(C)c3cc(C)ccc3n2)nc1C | 2.54%
CCCCNC(=O)N(O)C1N(/N=C/c2ccccc2O)C(=S)SC1(C)C (stereo not given) | 4.34%
COc1ccc(NC(C(=O)Nc2cccc(C(C)=O)c2)c2ccccc2)cc1 (stereo not given) | 1.08%
CC(=O)Nc1ccc(NC(=O)C2CCCN2S(=O)(=O)c2cccc(C(F)(F)F)c2)cc1 (stereo not given) | -4.86%
O=C(Nc1ccc(S(=O)(=O)N2CCCCC2)cc1)C1CC(=O)N(c2ccc(F)cc2)C1 (stereo not given) | 1.61%
COC(=O)C1=CN(c2ccc(F)c(F)c2)C=C(C(=O)OC)C1c1ccc([N+](=O)[O-])cc1 | 1.13%
O=C(CCc1nnc2ccc(NCc3ccccc3Cl)nn12)NCC1CCN(C2CCCC2)C1 (stereo not given) | 2.8%
CC(=O)c1ccc(S(=O)(=O)N2CCC(Oc3ccc(-n4cnnn4)cc3)CC2)cc1 | -1.99%
O=C(O)/C=C/c1cn(Cc2ccccc2)nc1-c1cccs1 | 3.03%
COc1ccc(N(Cc2ccc(N(C)C)cc2)C(=O)c2ccc(S(C)(=O)=O)cc2)cc1 | 0.16%
COc1ccc(CCNC(=O)/C(C#N)=C2\N=C(NC(=O)c3cccs3)c3ccccc32)cc1 | 1.64%
O=C(NCc1cccc(C(F)(F)F)c1)c1cccc(S(=O)(=O)N2CCN(Cc3ccccc3)CC2)c1 | 1.65%
CCN1CCN(C(=O)C2CCCN(S(=O)(=O)c3ccc(OC)c(OC)c3)C2)CC1 (stereo not given) | -7.47%
